In PubChem BioAssay (NCATS):
Records with an inconclusive call do not appear. Activity calls are given as the source filed them. Unless noted, the call rests on the fitted dose curve; in most records, active means well fitted curve in the direction sought with a large enough effect; inconclusive means small, poorly fitted or top-dose-only effect, or another doubt; inactive means no such curve, though single readings can be large; an effect the other way counts as inactive or inconclusive.

How the values were obtained:
[1] = molecular target: Cytochrome P450 1A2 (Homo sapiens) (UniProt P05177); test: p450-cyp1a2 (AID 410; calls by dose curve; further: potency means the concentration at half of the fitted maximal effect;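 on activity change, negative = inhibition: -100% = full effect of reference inhibitor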)
Chain of Cytochrome P450 1A2 (Homo sapiens) (P05177 whole entry, looked up): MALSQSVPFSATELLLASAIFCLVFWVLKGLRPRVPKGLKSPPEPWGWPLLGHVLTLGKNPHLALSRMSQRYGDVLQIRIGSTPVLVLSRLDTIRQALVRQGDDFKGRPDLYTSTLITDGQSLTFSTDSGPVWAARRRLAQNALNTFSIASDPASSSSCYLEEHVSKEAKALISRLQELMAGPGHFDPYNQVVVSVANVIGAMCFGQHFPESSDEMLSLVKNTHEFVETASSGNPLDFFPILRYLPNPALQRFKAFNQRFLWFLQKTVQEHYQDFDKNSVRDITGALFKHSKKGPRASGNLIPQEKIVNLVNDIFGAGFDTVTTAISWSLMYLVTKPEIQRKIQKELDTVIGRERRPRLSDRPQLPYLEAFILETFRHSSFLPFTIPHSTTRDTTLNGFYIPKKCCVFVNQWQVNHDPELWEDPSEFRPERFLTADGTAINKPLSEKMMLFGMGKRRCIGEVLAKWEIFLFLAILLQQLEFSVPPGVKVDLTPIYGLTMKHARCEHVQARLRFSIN
Outline: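 Inhibition was calculated relative to 57 uM furafylline (full inhibition). The reaction used human CYP1A2 at 20nM with Luciferin-ME at its Km, 100uM, driven by an NADPH-regenerating system for 60 min at room temperature.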

[2] = Stat Signaling Pathway (AID 446; active means well fitted curve in either direction with a large enough effect, not every such curve was filed as active;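 further: ME-180 cervical cancer cells given 40 pM IL-6 alongside compound; SIE-controlled beta-lactamase reporter measured as 460/530 nm FRET emission ratio; on the % scale 0 is the no-effect control and ±100 the full control effect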); conditions: ME-180 SIE beta-lactamase reporter, IL-6 stimulated, 5 h; at 17.2 µM (top of the series) unless noted
Outline: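 Screening format detects activators and inhibitors alike: ME-180 SIE-bla cells stimulated at 40 pM IL-6 for 5 hrs with compound, then dual-emission beta-lactamase read at 405 nm excitation.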

[3] = molecular target: Glucocorticoid receptor (Homo sapiens) (UniProt P04150); test: GR-GFP Redistribution (AID 450;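 active means compounds whose dose series gives a full or clear partial fitted curve of increased nuclear translocation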; further: potency means the concentration at half of the fitted maximal effect)
Chain of Glucocorticoid receptor (Homo sapiens) (P04150 whole entry, looked up, the tested form may be a part): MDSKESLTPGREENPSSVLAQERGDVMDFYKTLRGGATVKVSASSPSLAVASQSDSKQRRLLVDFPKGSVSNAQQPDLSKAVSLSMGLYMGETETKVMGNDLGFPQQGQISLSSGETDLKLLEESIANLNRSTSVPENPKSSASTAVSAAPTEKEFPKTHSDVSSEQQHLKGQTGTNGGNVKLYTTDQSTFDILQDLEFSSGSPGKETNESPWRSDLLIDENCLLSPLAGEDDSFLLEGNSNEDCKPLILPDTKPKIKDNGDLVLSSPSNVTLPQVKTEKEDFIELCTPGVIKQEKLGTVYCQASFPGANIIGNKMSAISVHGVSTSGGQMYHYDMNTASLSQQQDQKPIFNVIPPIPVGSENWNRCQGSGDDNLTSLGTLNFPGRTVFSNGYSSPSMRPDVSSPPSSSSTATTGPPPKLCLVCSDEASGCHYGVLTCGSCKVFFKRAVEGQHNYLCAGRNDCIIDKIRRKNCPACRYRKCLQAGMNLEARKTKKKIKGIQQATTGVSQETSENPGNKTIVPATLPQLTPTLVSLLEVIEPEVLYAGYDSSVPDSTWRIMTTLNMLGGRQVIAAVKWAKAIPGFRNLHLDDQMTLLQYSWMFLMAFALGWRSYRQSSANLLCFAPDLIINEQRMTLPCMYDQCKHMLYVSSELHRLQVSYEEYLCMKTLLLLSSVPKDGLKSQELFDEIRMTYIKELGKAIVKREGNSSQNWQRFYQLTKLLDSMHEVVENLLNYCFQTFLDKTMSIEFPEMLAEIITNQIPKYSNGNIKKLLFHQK

[4] = molecular target: Glucocorticoid receptor (Homo sapiens) (UniProt P04150); test: GR-EFC Redistribution (AID 451; calls by dose curve; further: potency means the concentration at half of the fitted maximal effect); conditions: CHO-K1 GR-EFC translocation, beta-gal luminescence, 2 h
Outline: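 CHO-K1 cells stably expressing nuclear-localized β-gal enzyme acceptor and GR fused C-terminally to the enzyme donor fragment; ligand-driven nuclear translocation restores β-gal by complementation. Compounds titrated up to 46 uM final, 2 h at 37 °C; luminescence read.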

[5] = molecular target: Mitogen-activated protein kinase 10 (Mus musculus) (UniProt Q61831); test: JNK3 AlphaScreen Assay (AID 530; active means well fitted curve in either direction with a large enough effect, not every such curve was filed as active;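 further: kinase came from lysate of stimulated human HepG2 cells; signal reports phosphorylation of biotinylated GST-cJun 1-79 at Ser73 with 10 µM ATP; on the % scale 0 is the no-effect control and ±100 the full control effect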)
Outline: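 JNK3 came from HepG2 lysates pre-activated with IL-1beta and TNF-alpha and phosphorylated biotinylated GST-cJun (1-79) at 10 uM ATP, pH 7.6, room temperature. Compounds were titrated. AlphaScreen signal used anti-phospho-cJun (Ser73) antibody.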

[6] = molecular target: Guanine nucleotide-binding protein G(i) subunit alpha-1 (Homo sapiens) (UniProt P63096); test: qHTS Assay for Inhibitors of RGS12 GoLoco Motif Activity (Green Fluorophore) (AID 879);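 further: 0% = labeled peptide with Gαi1 and full inhibition = labeled peptide alone without protein; negative values mean loss of peptide binding seen as reduced polarization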
Chain of Guanine nucleotide-binding protein G(i) subunit alpha-1 (Homo sapiens) (P63096 whole entry, looked up): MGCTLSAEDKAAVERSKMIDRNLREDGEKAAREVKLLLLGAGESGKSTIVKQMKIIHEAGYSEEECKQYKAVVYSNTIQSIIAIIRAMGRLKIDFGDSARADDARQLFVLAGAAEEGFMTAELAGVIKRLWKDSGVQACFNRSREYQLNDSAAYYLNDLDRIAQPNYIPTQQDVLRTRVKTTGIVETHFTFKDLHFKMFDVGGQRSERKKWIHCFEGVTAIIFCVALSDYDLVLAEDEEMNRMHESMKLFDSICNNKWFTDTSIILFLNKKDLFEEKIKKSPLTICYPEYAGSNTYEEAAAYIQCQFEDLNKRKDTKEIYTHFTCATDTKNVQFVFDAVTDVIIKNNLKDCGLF
Outline: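 Fluorescence polarization assay: 50 nM Gαi1 with 10 nM FITC-labeled RGS12 GoLoco peptide in 10 mM Tris pH 7.5, 150 mM NaCl, 0.1 mM GDP, 0.05% NP40, 10 min at room temperature with compound.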

[7] = molecular target: Muscarinic acetylcholine receptor M1 (Rattus norvegicus) (UniProt P08482); test: qHTS Assay for Antagonists of Acetylcholine Muscarinic M1 Receptor: Kinetic Measurement of Intracellular Calcium Response (AID 943); further: potency means the concentration at half of the fitted maximal effect; nearly all actives have a fitted effect of over 75% in size
Chain of Muscarinic acetylcholine receptor M1 (Rattus norvegicus) (P08482 whole entry, looked up): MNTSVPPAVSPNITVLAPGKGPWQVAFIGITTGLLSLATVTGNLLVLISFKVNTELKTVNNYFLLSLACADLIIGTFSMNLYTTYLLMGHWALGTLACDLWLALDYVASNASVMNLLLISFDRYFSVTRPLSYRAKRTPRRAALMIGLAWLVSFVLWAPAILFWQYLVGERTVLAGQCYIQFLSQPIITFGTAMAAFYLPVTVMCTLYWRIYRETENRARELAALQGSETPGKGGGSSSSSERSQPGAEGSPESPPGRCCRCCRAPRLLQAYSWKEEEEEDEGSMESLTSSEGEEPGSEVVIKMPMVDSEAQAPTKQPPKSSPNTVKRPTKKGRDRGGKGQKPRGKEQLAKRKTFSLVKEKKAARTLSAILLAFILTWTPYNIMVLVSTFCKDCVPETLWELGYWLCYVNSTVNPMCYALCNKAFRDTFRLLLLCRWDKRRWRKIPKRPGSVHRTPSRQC
Outline: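 Intracellular calcium flux, recorded with Fluo-4 in a kinetic plate reader, served as signal; the response to carbachol at EC80 (100 nM final) was taken as maximal over minimal fluorescence after a 10 min compound pre-incubation in rat M1-CHO cells.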

[8] = molecular target: Pyruvate kinase (Leishmania mexicana) (UniProt Q27686); test: qHTS Validation Assay for Inhibitors of Leishmania Mexicana Pyruvate Kinase (AID 945);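 further: 0% = DMSO only neutral control wells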
Chain of Pyruvate kinase (Leishmania mexicana) (Q27686 2-499 E452W): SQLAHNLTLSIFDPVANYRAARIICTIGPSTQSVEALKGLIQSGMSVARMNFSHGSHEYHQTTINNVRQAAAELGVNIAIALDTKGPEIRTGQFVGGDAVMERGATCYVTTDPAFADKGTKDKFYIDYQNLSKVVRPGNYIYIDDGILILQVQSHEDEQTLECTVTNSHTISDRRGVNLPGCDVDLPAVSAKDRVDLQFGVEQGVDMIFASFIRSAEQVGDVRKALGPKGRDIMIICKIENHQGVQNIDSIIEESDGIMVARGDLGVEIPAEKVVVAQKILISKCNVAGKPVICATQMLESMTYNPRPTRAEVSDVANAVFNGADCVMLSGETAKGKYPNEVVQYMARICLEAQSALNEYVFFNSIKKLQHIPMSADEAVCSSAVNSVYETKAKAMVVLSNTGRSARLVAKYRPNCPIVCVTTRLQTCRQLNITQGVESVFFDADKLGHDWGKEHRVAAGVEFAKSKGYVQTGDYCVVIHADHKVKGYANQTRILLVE
Outline: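 Eight-point qHTS titrations; enzyme 0.2 nM LmPYK (E451W mutant); substrates 0.5 mM PEP, 0.1 mM ADP; 7 mM MgCl2; 1 h room temperature; PKLight luminescence normalized to neutral control.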

[9] = molecular target: Pyruvate kinase PKM (Homo sapiens) (UniProt P14618); test: qHTS Assay for Activators of Human Muscle Pyruvate Kinase (AID 954; active means well fitted curve in the direction sought with a large enough effect, not every such curve was filed as active;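 further: 0% = uninhibited enzyme and -100% = no enzyme or full thiadiazolimine inhibition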)
Chain of Pyruvate kinase PKM (Homo sapiens) (P14618 whole entry, looked up): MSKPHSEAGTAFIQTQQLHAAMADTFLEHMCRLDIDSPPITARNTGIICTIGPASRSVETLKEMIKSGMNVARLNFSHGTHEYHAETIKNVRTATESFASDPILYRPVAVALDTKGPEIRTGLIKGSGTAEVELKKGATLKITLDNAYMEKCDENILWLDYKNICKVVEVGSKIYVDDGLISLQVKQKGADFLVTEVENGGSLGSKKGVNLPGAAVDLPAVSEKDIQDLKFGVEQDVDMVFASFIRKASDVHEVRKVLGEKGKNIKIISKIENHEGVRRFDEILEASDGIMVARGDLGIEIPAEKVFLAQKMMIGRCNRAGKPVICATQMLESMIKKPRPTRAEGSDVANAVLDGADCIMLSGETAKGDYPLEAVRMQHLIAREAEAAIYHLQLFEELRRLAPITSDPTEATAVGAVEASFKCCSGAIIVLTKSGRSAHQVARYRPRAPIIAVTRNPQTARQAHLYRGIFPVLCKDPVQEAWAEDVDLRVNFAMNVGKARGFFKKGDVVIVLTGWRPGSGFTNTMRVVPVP
Outline: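 Reaction: 0.1 nM purified PKM2 with 0.5 mM phosphoenolpyruvate and 0.1 mM ADP, room temperature, 1 h. Readout: luciferase-based ATP luminescence after stop reagent. Activators judged against a 0.3 nM enzyme column.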

[10] = molecular target: Alpha-galactosidase A (Homo sapiens) (UniProt P06280); test: Counterscreen for Glucocerebrosidase Inhibitors: qHTS Assay for Human alpha-Galactosidase at pH 4.5 (AID 992); further: 0% is about no effect
Chain of Alpha-galactosidase A (Homo sapiens) (P06280 whole entry, looked up): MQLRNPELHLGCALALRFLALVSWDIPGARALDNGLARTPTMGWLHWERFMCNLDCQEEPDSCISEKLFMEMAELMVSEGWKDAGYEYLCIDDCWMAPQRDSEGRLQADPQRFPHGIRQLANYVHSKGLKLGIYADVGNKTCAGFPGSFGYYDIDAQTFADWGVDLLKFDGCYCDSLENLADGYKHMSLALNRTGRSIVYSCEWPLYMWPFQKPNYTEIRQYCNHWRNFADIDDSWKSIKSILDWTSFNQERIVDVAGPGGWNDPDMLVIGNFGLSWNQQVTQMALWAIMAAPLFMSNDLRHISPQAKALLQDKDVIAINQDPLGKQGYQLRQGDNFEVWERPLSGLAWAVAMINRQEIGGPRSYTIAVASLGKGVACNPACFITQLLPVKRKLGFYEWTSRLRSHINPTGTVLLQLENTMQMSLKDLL
Outline: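 Concentration-response curves (0.7 nM to 77 uM final) were modeled with the Hill equation to give AC50. Reactions: 2 nM enzyme, 80 uM fluorogenic alpha-galactoside, pH 4.5 citric acid buffer, 20 min, room temperature.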

[11] = molecular target: alpha-glucosidase (Oryza sativa, rice) (UniProt Q653V4); test: Counterscreen for Glucocerebrosidase Inhibitors: qHTS Assay for Rice alpha-Glucosidase at pH 5.0 (AID 997);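 further: 0% = full activity with enzyme and -100% = basal without enzyme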
Outline: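 Rice alpha-glucosidase (4 nM final) with 400 uM 4-methylumbelliferyl-alpha-D-glucopyranoside in citrate buffer pH 5.0, 20 min at room temperature, stopped at pH 10; fluorescence 365/440 nm, compounds 0.7 nM–77 uM, AC50 from Hill fits.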

[12] = molecular target: 3',5'-cyclic-AMP phosphodiesterase 4B (Homo sapiens) (UniProt Q07343); test: qHTS Assay for Inhibitors of PDE-IV (AID 607; active means well fitted activation curve with a large enough effect in the main read-out, with a control signal flat, not every such curve was filed as active; further: % of control where 0% means no effect)
Chain of 3',5'-cyclic-AMP phosphodiesterase 4B (Homo sapiens) (Q07343 whole entry, looked up): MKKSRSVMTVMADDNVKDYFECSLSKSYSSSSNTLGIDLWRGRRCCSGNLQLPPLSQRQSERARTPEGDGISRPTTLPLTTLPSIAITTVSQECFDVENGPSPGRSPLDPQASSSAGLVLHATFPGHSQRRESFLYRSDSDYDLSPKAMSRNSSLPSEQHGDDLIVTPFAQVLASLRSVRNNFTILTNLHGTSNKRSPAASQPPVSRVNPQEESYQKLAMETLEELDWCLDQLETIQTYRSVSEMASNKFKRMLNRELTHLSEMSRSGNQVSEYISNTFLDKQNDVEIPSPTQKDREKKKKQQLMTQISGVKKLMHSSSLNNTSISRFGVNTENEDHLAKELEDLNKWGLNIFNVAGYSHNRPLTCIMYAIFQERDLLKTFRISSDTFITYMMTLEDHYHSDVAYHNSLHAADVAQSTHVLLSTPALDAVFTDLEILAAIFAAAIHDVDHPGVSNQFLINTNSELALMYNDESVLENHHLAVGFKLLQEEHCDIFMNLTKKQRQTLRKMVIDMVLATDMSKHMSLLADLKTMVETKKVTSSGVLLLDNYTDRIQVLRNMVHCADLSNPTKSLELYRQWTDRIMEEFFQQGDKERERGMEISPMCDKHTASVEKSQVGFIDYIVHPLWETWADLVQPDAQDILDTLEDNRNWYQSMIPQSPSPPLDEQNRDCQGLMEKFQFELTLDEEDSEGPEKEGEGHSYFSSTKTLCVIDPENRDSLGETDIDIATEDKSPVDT
Outline: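 The readout is membrane depolarisation from a cAMP-sensing CNG channel, detected with a potential dye at ex 535/em 590. Cells were HEK293-derived (endogenous PDE-IV) at 1000 cells/well, titrated up to 22.9 uM final.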

[13] = molecular target: Cytochrome P450 3A4 (Homo sapiens) (UniProt P08684); test: qHTS Assay for Inhibitors and Substrates of Cytochrome P450 3A4 (AID 884); further: nearly all actives have a fitted effect of over 50% in size; further: potency means the concentration at half of the fitted maximal effect
Chain of Cytochrome P450 3A4 (Homo sapiens) (P08684 whole entry, looked up): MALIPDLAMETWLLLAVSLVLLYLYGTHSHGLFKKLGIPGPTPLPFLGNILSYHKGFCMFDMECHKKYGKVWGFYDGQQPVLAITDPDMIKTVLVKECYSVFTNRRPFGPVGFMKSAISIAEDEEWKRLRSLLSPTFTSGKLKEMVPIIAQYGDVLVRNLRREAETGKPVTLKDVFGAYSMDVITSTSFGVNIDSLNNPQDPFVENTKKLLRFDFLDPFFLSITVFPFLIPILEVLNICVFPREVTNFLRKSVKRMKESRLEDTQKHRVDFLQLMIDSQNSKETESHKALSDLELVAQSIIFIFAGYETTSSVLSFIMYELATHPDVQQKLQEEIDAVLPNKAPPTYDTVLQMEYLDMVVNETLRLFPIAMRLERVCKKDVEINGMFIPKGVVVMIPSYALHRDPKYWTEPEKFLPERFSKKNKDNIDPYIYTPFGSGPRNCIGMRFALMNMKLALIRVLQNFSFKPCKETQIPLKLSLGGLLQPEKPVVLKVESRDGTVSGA
Outline: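 20 nM human CYP3A4 with 25 uM Luciferin-PPXE (at KM) in 200 mM KPO4, preincubated 10 min with compound; NADPH regeneration started a 60 min RT reaction. Luciferin detected by luminescence, normalized to 57 uM ketoconazole as full inhibition.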

[14] = molecular target: Cytochrome P450 3A4 (Homo sapiens) (UniProt P08684); test: qHTS Assay for Activators of Cytochrome P450 3A4 (AID 885); further: nearly all actives have a fitted effect of over 65% in size; further: potency means the concentration at half of the fitted maximal effect
Outline: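 Steps: enzyme/substrate mix dispensed; compound added, 10 min RT; NADPH regeneration solution added, 60 min RT; luciferin detection buffer stops reaction; 20 min later luminescence measured.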

[15] = NFAT Signaling Pathway (AID 444; active means well fitted curve in either direction with a large enough effect, not every such curve was filed as active;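 further: carbachol stimulus at about its EC50 of 1 µM final; on the % scale 0 is the no-effect control and ±100 the full control effect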); conditions: Jurkat NFAT-bla M1, carbachol, beta-lactamase ratio, 5 h; at 17.2 µM (top of the series) unless noted
Outline: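 Jurkat cells carrying an NFAT-driven β-lactamase reporter and co-transfected muscarinic M1 receptor were treated with compound plus carbachol (1 uM final, an EC50 level) for 5 h at 37 °C. CCF4 loading followed for 1 h at RT; 460/530 nm ratio gave %activity.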

[16] = qHTS Assay for Identification of Small Molecule Agonists for Thrombopoietin (TPO) Signaling Pathway (AID 917); further: on the % scale 0 is the no-effect control and ±100 the full control effect
Outline: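 Murine Ba/F3 cells expressing human TPO receptor and GPIIb-promoter luciferase, IL-3-starved overnight, given compound plus TPO at 26 pM (EC50). After 24 h at 37 C, 5% CO2, luminescence read.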

[17] = molecular target: Muscarinic acetylcholine receptor M1 (Rattus norvegicus) (UniProt P08482); test: qHTS Assay for Antagonists of Acetylcholine Muscarinic M1 Receptor: Measurement of IP-One Response (AID 944); further: nearly all actives have a fitted effect of over 75% in size; further: potency means the concentration at half of the fitted maximal effect
Outline: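 Steps: plate transfected CHO-M1 cells overnight; add test compound, 10 min; add carbachol (200 nM, EC80) in stimulation buffer with LiCl; incubate 30 min; add labelled IP1 tracer and anti-IP1 antibody in lysis buffer; read HTRF after 10 min.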

[18] = AP1 Signaling Pathway (AID 357; active means well fitted curve in either direction with a large enough effect, not every such curve was filed as active); conditions: ME-180 AP-1-bla reporter, EGF-induced, beta-lactamase ratio, 5 h; at 17.2 µM (top of the series) unless noted
Outline: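 Modulation of EGF-driven AP-1 transcription was assessed with a beta-lactamase reporter in ME-180 cells. Compound and EC50 EGF were co-incubated 5 hours at 37 °C before 2.5-hour CCF4 loading at room temperature and dual-emission reading.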

[19] = qHTS Assay for Identification of Small Molecule Agonists for Hypoxia Response Element Signaling Pathway (AID 914; active means well fitted activation curve with a large enough effect in the signal ratio, with a control signal flat, not every such curve was filed as active; the % refers to the signal ratio; further: potency means the concentration at half of the fitted maximal effect; on activation: % of control where 0% means no effect); conditions: ME-180 (cervical carcinoma) HRE-bla reporter, beta-lactamase ratio, CoCl2, 17 h; activation: hits give high values
Outline: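 HRE-bla ME-180 assay for agonist-like enhancement of an EC50 CoCl2 stimulus: 17 h at 37 degrees Celsius, CCF4 for 2.5 h, ratiometric 460/530 nm signal converted to %Activity and fitted to AC50.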

[20] = molecular target: Cytochrome P450 2C19 (Homo sapiens) (UniProt P33261); test: qHTS Assay for Inhibitors and Substrates of Cytochrome P450 2C19 (AID 899); further: potency means the concentration at half of the fitted maximal effect; nearly all actives have a fitted effect of over 60% in size
Outline: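 NADPH-dependent conversion of Luciferin-H EGE (10uM, at KM) by 5nM enzyme in 50mM KPO4, 60 min at 37C following 10 min compound preincubation. Stopped with luciferin detection buffer; luminescence read after 20 min.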

[21] = Confirmation and Secondary Assay for Modulators of Hemoglobin Beta Chain Splicing at IVS2 654 locus (AID 910);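 further: per-well total GFP intensity by laser scanning cytometry after 2-day treatment; % of control where 0% means no effect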
Outline: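 HeLa cells stably carrying EGFP interrupted by mutant beta-globin IVS2-654 intron (CMV-driven) were treated with compound for 2 days at 37C; corrected splicing was scored as total peak GFP intensity per well (488 nm excitation, 500-520 nm emission).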

[22] = Confirmation and Secondary Assay for Modulators of Hemoglobin Beta Chain Splicing at IVS2 705 locus (AID 930);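 further: HeLa cells stably expressing the EGFP-705 splicing reporter; GFP fluorescence per well restored by corrected splicing of the IVS2-705 intron in EGFP; % of control where 0% means no effect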
Outline: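 HeLa IVS2-705 EGFP reporter cells, 500/well, compound 2 d at 37C; correct splicing yields fluorescent EGFP. Control: 500 nM antisense PNA. Read-out: total peak GFP intensity.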

[23] = molecular target: Cytochrome P450 2D6 (Homo sapiens) (UniProt P10635); test: qHTS Assay for Inhibitors and Substrates of Cytochrome P450 2D6 (AID 891); further: potency means the concentration at half of the fitted maximal effect; nearly all actives have a fitted effect of over 60% in size
Outline: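 Human CYP2D6 (5 nM) with 30 uM Luciferin-ME EGE (at Km) in 100 mM KPO4, compound preincubated 10 min, then NADPH regeneration system for 60 min at room temperature. Luciferin read by luminescence; normalized to 1.43 uM quinidine.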

CNCC[C@H](Oc1ccccc1C)c1ccccc1
active: Potency [1] 15.8 µM | Potency [7] 11.2 µM
inactive: activity, negative = inhibition [2] -13.9% [at 38 µM] | Potency [3] > 46 µM | Potency [4] > 46 µM | Potency [5] | outcome [6] | Potency [8] | outcome [9] | outcome [10] | outcome [11]

C=CCN1CCc2c(cc(O)c(O)c2Br)[C@H](c2ccccc2)C1
active: Potency [1] 12.6 µM | Potency [14] 20 µM
inactive: activity, negative = inhibition [2] 7.2% [at 38 µM] | Potency [3] > 46 µM | Potency [4] > 46 µM | Potency [12] | outcome [6] | Potency [13] | Potency [8] | outcome [9] | outcome [10] | outcome [11]

CCCCC#Cc1nc(N)c2ncn([C@@H]3O[C@@H](C(=O)NCC)[C@H](O)[C@@H]3O)c2n1
inactive: Potency [1] | activity change, negative = inhibition [15] 15.6% [at 38 µM] | Potency [3] > 46 µM | Potency [4] > 46 µM | Potency [5] | Potency [12] | outcome [6] | Potency [14] | Potency [16] | Potency [17] | Potency [8] | outcome [9] | outcome [10] | outcome [11]

CN1CCc2c(sc3c2c(=O)n(-c2ccccc2)c2nnc(SCc4ccccc4)n32)C1
inactive: activity change, negative = inhibition [18] -13.6% | Potency [3] > 20.6 µM

COc1cccc2c1C(=O)c1c(O)c3c(c(O)c1C2=O)C[C@](O)(C(=O)CO)C[C@H]3O[C@@H]1C[C@H](N)[C@H](O)[C@H](C)O1
inactive: Potency [1] | Potency [3] > 20.6 µM | Potency [4] > 20.6 µM | Potency [12]
active: activity, negative = inhibition [2] 92.4% [activator]

CCNC(=O)c1cc2c(=O)n3cccc(C)c3nc2n(CCc2ccccc2)c1=N
inactive: activity change, negative = inhibition [18] 20.4% | Potency [3] > 20.6 µM
active: Potency [19] 10 µM

Cc1cc(C)c(C#N)c(SCc2[nH]nc3c2C(c2ccccc2)C(C#N)=C(N)O3)n1 (stereo not given)
inactive: activity change, negative = inhibition [18] -21.7% | Potency [3] > 20.6 µM | activation [19] -8.62%

CCOc1ccc2c(ccc(/C=C\c3cc(C)c4cccnc4c3O)[n+]2C)c1
inactive: activity change, negative = inhibition [18] -9.14% [at 7.69 µM] | Potency [3] > 46 µM | Potency [4] > 9.22 µM | Potency [12]

FC(F)(F)c1ccccc1-c1nc(Nc2ccncc2)c2ccccc2n1
active: Potency [1] 10 µM | Potency [13] 0.631 µM | Potency [20] 2 µM
inactive: activity change, negative = inhibition [15] -8.21% [at 7.69 µM] | activity, negative = inhibition [2] -14.6% [at 7.69 µM] | Potency [3] > 46 µM | Potency [4] > 46 µM | Potency [5] | Potency [14] | Potency [21] | Potency [22]

CC(C)C(=O)N1CCN(c2nc(-c3ccccc3)c3c(c2C#N)CCCC3)CC1
inactive: activity change, negative = inhibition [18] -14.8% | Potency [3] > 20.6 µM

CN1CCN([C@@H]2Cc3ccccc3Sc3ccc(Cl)cc32)CC1
active: Potency [1] 12.6 µM | Potency [23] 0.398 µM | Potency [7] 1.78 µM | Potency [17] 10 µM
inactive: activity, negative = inhibition [2] 2.01% [at 38 µM] | Potency [3] > 46 µM | Potency [4] > 46 µM | outcome [6] | Potency [14] | Potency [8] | outcome [9] | outcome [10] | outcome [11]
